In PubChem BioAssay (EPA / NIEHS) one finds outcome and AC50 data, which are given here for 39 compounds.

Records with an inconclusive call do not appear. More than one record can exist for a structure, and the calls need not agree. Calls of active or inactive are those of the source. The calls were made as follows: active = hit-call score of the fitted dose curve at least 0.9, where 1 is the maximum; inconclusive = response in the unintended direction; inactive = score below 0.9.

The experiment is described as follows: ATG_XTT_Cytotoxicity: Cytotoxicity Assessment in the Attagene TRANS-FACTORIAL HepG2 Assay (AID 2283584).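 As to AC50: XTT signal for cell number as viability in transfected HepG2 cells; cells exposed to compound for 24 h before reading; active means loss of viability signal versus DMSO baseline.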 The essentials:
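Transfect HepG2 with GAL4-UAS reporter units, dose compound, incubate 24 h, then measure viable cell number by XTT. Fit concentration response against DMSO baseline.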
On to `O=CC=O`, for which the compound was classed as inactive.
Regarding `O=C1C(Cl)=C(Cl)C(=O)c2ccccc21`, the compound was called inactive.
As for `CCc1ccccc1N`, the compound was classed as inactive.
Same read-out and setting: with `CCOP(=S)(OCC)SCCS(=O)(=O)CC` the entry was “inactive”; with `Cl/C=C\C[N+]12CN3CN(CN(C3)C1)C2`, “inactive”; with `CC(=O)C=C(C)C`, “inactive”.
Take `CCc1ccccc1C`: the result was inactive.
Still for that read-out and setting: with `CCN(CC)C(=O)Cl` the entry was “inactive”; with `CC(Br)C(=O)O` (stereo not given), “inactive”.
Still for that read-out and setting: for `C[C@]12CC[C@H](O)CC1=CC[C@@H]1[C@@H]2CC[C@]2(C)C(=O)CC[C@@H]12` the value was “inactive”; for `ClC(Cl)=C(Cl)C(Cl)=C(Cl)Cl`, “inactive”.
Regarding `CC(=O)c1cc(C(C)(C)C)cc2c1CCC2(C)C`, the compound was classed as inactive.
Same read-out and setting: with `NC(=S)Nc1ccccc1` the entry was “inactive”; with `Oc1c(I)cc(I)cc1I`, “inactive”; with `COC(=O)c1sccc1S(=O)(=O)NC(=O)Nc1nc(C)nc(OC)n1`, “inactive”.
As for `O=C1CCCN1`, the call was inactive.
Take `Nc1ccc(Cl)cc1C(=O)c1ccccc1`: the outcome was inactive.
Take `Cc1cc(Cl)ccc1O[C@H](C)C(=O)O`: the result was inactive.
Regarding `CC(C)c1cccc(C(C)C)c1O`, the outcome was inactive.
Still for that read-out and setting: with `O=C(c1ccccc1)C(Cl)Cl` the entry was “inactive”; with `Cc1cc(=O)[nH]o1`, “inactive”.
On the same count and under the same terms, with `CC(=[OH+])/C=C(/C)[O-].CC(=[OH+])/C=C(/C)[O-].CC(=[OH+])/C=C(/C)[O-].[Fe]` the entry was “inactive”; with `CN(CCCC(=O)c1cccnc1)N=O`, “inactive”; with `C[C@H]1CCCC(=O)CCC/C=C/c2cc(O)cc(O)c2C(=O)O1`, “inactive”.
Still for that read-out and setting: for `ClC1=C(Cl)[C@]2(Cl)[C@@H]3[C@@H](Cl)[C@@H](Cl)C[C@@H]3[C@@]1(Cl)C2(Cl)Cl` the value was “inactive”; for `CC(=[OH+])/C=C(/C)[O-].CC(=[OH+])/C=C(/C)[O-].CC(=[OH+])/C=C(/C)[O-].[Al]`, “inactive”; for `CC1CN1P(=O)(N1CC1C)N1CC1C` (stereo not given), “inactive”.
`CCOP(=S)(OCC)Oc1ccc(S(C)=O)cc1` (stereo not given): the call was inactive.
On the same count and under the same terms, for `Clc1ccc(C2(Cn3cncn3)CC(Br)CO2)c(Cl)c1` (stereo not given) the value was “inactive”; for `COc1ccc(C=O)cc1OC`, “inactive”.
In the case of `CCCCCCCCCl`, the call was inactive.
Take `C=CC(=O)N(C)C`: the call was inactive.
On to `C(=NC1CCCCC1)=NC1CCCCC1`, for which the result was inactive.
Regarding `CC1(C)Cc2cccc(O)c2O1`, the call was inactive.
The same measure, in the same setting: with `C=CCc1ccc(OC)cc1` the entry was “inactive”.
For orientation: AC50 means the midpoint of the concentration-response curve, whichever way the signal moves. For `CC(C)C1CCC(Cc2ccc(Cl)cc2)C1(O)Cn1cncn1` (stereo not given), the AC50 is 33.2 µM (active) and the result was inactive.
As to `C[C@@H](Oc1ccc(Cl)cc1Cl)C(=O)O`, the compound was called inactive.
`Nc1ncc([N+](=O)[O-])s1`: the outcome was inactive.
The same measure, in the same setting: with `O=C(O)Cc1ccccc1` the entry was “inactive”.
